# According to the supplement of paper PMC8728848:
# Shown is part of a subset that was picked to be rich in the strongest signals.
# B1: Flo5 (Saccharomyces cerevisiae), P38894 (protein)
# chain: MGSSHHHHHHSSGLVPRGSHMSGATEACLPAGQRKSGMNINFYQYSLKDSSTYSNAAYMAYGYASKTKLGSVGGQTDISIDYNIPCVSSSGTFPCPQEDSYGNWGCKGMGACSNSQGIAYWSTDLFGFYTTPTNVTLEMTGYFLPPQTGSYTFSFATVDDSAILSVGGSIAFECCAQEQPPITSTNFTINGIKPWDGSLPDNITGTVYMYAGYYYPLKVVYSNAVSWGTLPISVELPDGTTVSDNFEGYVYSFDDDLSQSNCTIPDPSIH
# B2: Neuropilin-2 (Homo sapiens), O60462 (protein)
# chain: MDMFPLTWVFLALYFSRHQVRGQPDPPCGGRLNSKDAGYITSPGYPQDYPSHQNCEWIVYAPEPNQKIVLNFNPHFEIEKHDCKYDFIEIRDGDSESADLLGKHCGNIAPPTIISSGSMLYIKFTSDYARQGAGFSLRYEIFKTGSEDCSKNFTSPNGTIESPGFPEKYPHNLDCTFTILAKPKMEIILQFLIFDLEHDPLQVGEGDCKYDWLDIWDGIPHVGPLIGKYCGTKTPSELRSSTGILSLTFHTDMAVAKDGFSARYYLVHQEPLENFQCNVPLGMESGRIANEQISASSTYSDGRWTPQQSRLHGDDNGWTPNLDSNKEYLQVDLRFLTMLTAIATQGAISRETQNGYYVKSYKLEVSTNGEDWMVYRHGKNHKVFQANNDATEVVLNKLHAPLLTRFVRIRPQTWHSGIALRLELFGCRVTDAPCSNMLGMLSGLIADSQISASSTQEYLWSPSAARLVSSRSGWFPRIPQAQPGEEWLQVDLGTPKTVKGVIIQGARGGDSITAVEARAFVRKFKVSYSLNGKDWEYIQDPRTQQPKLFEGNMHYDTPDIRRFDPIPAQYVRVYPERWSPAGIGMRLEVLGCDWTDSKPTVETLGPTVKSEETTTPYPTEEEATECGENCSFEDDKDLQLPSGFNCNFDFLEEPCGWMYDHAKWLRTTWASSSSPNDRTFPDDRNFLRLQSDSQREGQYARLISPPVHLPRSPVCMEFQYQATGGRGVALQVVREASQESKLLWVIREDQGGEWKHGRIILPSYDMEYQIVFEGVIGKGRSGEIAIDDIRISTDVPLENCMEPISAFAGENFKVDIPEIHEREGYEDEIDDEYEVDWSNSSSATSGSGAPSTDKEKSWLYTLDPILITIIAMSSLGVLLGATCAGLLLYCTCSYSGLSSRSCTTLENYNFELYDGLKHKVKMNHQKCCSEA
# Tests used:
# Experiment in all cases: glycan array binding signal (z-score within array); higher = stronger binding
# Details in all cases: glycan notation: IUPAC condensed, linker removed
# [1] = target: Fuc(a1-2)Gal(b1-3)GalNAc(b1-3)Gal
# In short: (§1)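 Columns mapping to the same glycan were averaged after glycan names were converted to IUPAC-condensed notation. The data come from 3228 arrays in the Consortium for Functional Glycomics database, limited to those with an available protein sequence. Binding is reported as a within-array Z-score averaged across arrays of one protein sequence and across linkers.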
# Fuc(a1-2)Gal(b1-4)Glc = target: Fuc(a1-2)Gal(b1-4)Glc
# In short: as §1
# [2] = target: Fuc(a1-2)Gal(b1-4)GlcNAc(b1-3)Gal(b1-4)GlcNAc(b1-3)Gal(b1-4)GlcNAc
# In short: as §1
# [3] = target: Fuc(a1-2)Gal(b1-4)[Fuc(a1-3)]GlcNAc(b1-3)Gal(b1-4)[Fuc(a1-3)]GlcNAc
# In short: as §1
# [4] = target: Fuc(a1-2)[Gal(a1-4)]Gal(b1-4)GlcNAc
# In short: as §1
# [5] = target: Fuc(a1-2)[GalNAc(a1-4)]Gal(b1-4)GlcNAc
# In short: as §1
# [6] = target: Fuc(a1-3)[Gal(b1-4)]Glc6S
# In short: as §1
# [7] = target: Fuc(a1-3)[Gal(b1-4)]GlcNAc(b1-2)Man(a1-6)[Gal(b1-4)GlcNAc(b1-2)Man(a1-3)]Man(b1-4)GlcNAc(b1-4)GlcNAc
# In short: as §1
# [8] = target: Fuc(a1-3)[Gal(b1-4)]GlcNAc(b1-4)Gal(b1-4)[Fuc(a1-3)]GlcNAc(b1-4)Gal(b1-4)[Fuc(a1-3)]GlcNAc
# In short: as §1
# [9] = target: Fuc(a1-3)[Neu5Ac(a2-3)]Gal(b1-4)GlcNAc(b1-3)GalNAc
# In short: as §1
# [10] = target: Gal(b1-3)[Fuc(a1-4)]GlcNAc
# In short: as §1
# [11] = target: Gal(b1-3)[Neu5Ac(b2-6)]GalNAc
# In short: as §1
# [12] = target: Gal(b1-4)GalNAc(a1-3)[Fuc(a1-2)]Gal(b1-4)GlcNAc
# In short: as §1
# Gal3S(b1-3)GalNAc = target: Gal3S(b1-3)GalNAc
# In short: as §1
# Gal3S(b1-4)Glc6S = target: Gal3S(b1-4)Glc6S
# In short: as §1
# Gal6S(b1-4)Glc = target: Gal6S(b1-4)Glc
# In short: as §1
# Glc(b1-6)Glc = target: Glc(b1-6)Glc
# In short: as §1
# [13] = target: GlcNAc(b1-3)Gal(b1-4)GlcNAc(b1-3)Gal(b1-4)GlcNAc
# In short: as §1
# [14] = target: GlcNAc(b1-3)[GlcNAc(b1-6)]Gal(b1-4)GlcNAc
# In short: as §1
# [15] = target: GlcNAc(b1-4)[GlcNAc(b1-6)]GalNAc
# In short: as §1
# [16] = target: Man(a1-2)Man(a1-2)Man(a1-3)Man
# In short: as §1
# [17] = target: Man(a1-3)[Man(a1-6)]Man(a1-6)[Man(a1-3)]Man
# In short: as §1
# [18] = target: Neu5Ac(a2-3)Gal(b1-4)GlcNAc(b1-6)[Gal(b1-3)]GalNAc
# In short: as §1
# Neu5Ac(a2-8)Neu5Ac = target: Neu5Ac(a2-8)Neu5Ac
# In short: as §1
# [19] = target: Neu5Ac(a2-8)Neu5Ac(a2-3)[GalNAc(b1-4)]Gal(b1-4)Glc
# In short: as §1
# [20] = target: Neu5Ac(a2-8)Neu5Ac(a2-8)Neu5Ac(a2-8)Neu5Ac(a2-3)[GalNAc(b1-4)]Gal(b1-4)Glc
# In short: as §1
# [21] = target: Neu5Ac9Ac(a2-3)Gal(b1-4)GlcNAc
# In short: as §1
# [22] = target: Fuc(a1-2)Gal(b1-4)GlcNAc(b1-2)Man(a1-3)[Fuc(a1-2)Gal(b1-4)GlcNAc(b1-2)Man(a1-6)]Man(b1-4)GlcNAc(b1-4)GlcNAc
# In short: as §1
# [23] = target: Fuc(a1-2)Gal(b1-4)[Fuc(a1-3)]GlcNAc
# In short: as §1
# [24] = target: Fuc(a1-2)[GalNAc(a1-3)]Gal(b1-3)GlcNAc(b1-2)Man(a1-3)[Fuc(a1-2)[GalNAc(a1-3)]Gal(b1-3)GlcNAc(b1-2)Man(a1-6)]Man(b1-4)GlcNAc(b1-4)GlcNAc
# In short: as §1
# [25] = target: Fuc(a1-2)[GalNAc(a1-3)]Gal(b1-4)Glc
# In short: as §1
# [26] = target: Fuc(a1-3)[Gal3S(b1-4)]Glc6S
# In short: as §1
# [27] = target: Fuc(a1-3)[Gal3S(b1-4)]GlcNAc
# In short: as §1
# [28] = target: Gal(b1-3)GalNAc(a1-3)[Fuc(a1-2)]Gal(b1-4)Glc
# In short: as §1
# [29] = target: Gal(b1-3)[Fuc(a1-4)]GlcNAc(b1-2)Man(a1-3)[Gal(b1-3)[Fuc(a1-4)]GlcNAc(b1-2)Man(a1-6)]Man(b1-4)GlcNAc(b1-4)GlcNAc
# In short: as §1
# [30] = target: Gal(b1-4)GlcNAc(b1-3)Gal(b1-3)GlcNAc
# In short: as §1
# Gal3S4S(b1-4)GlcNAc = target: Gal3S4S(b1-4)GlcNAc
# In short: as §1
# GalNAc(b1-4)GlcNAc = target: GalNAc(b1-4)GlcNAc
# In short: as §1
# [31] = target: GlcNAc(a1-4)Gal(b1-3)GlcNAc
# In short: as §1
# [32] = target: GlcNAc(a1-4)Gal(b1-4)GalNAc
# In short: as §1
# [33] = target: GlcNAc(a1-4)Gal(b1-4)GlcNAc(b1-3)Gal(b1-4)Glc
# In short: as §1
# [34] = target: GlcNAc(a1-4)Gal(b1-4)GlcNAc(b1-3)Gal(b1-4)[Fuc(a1-3)]GlcNAc(b1-3)Gal(b1-4)[Fuc(a1-3)]GlcNAc
# In short: as §1
# GlcNAc(b1-4)GlcNAc = target: GlcNAc(b1-4)GlcNAc
# In short: as §1
# [35] = target: Man(a1-2)Man(a1-2)Man(a1-6)[Man(a1-3)]Man
# In short: as §1
# [36] = target: Man(a1-2)Man(a1-3)[Man(a1-2)Man(a1-6)]Man
# In short: as §1
# [37] = target: Man(a1-2)Man(a1-3)[Man(a1-2)Man(a1-6)]Man(a1-6)[Man(a1-2)Man(a1-2)Man(a1-3)]Man
# In short: as §1
# [38] = target: Neu5Ac(a2-3)Gal(b1-4)GlcNAc(b1-2)Man(a1-3)[Neu5Ac(a2-6)Gal(b1-4)GlcNAc(b1-2)Man(a1-6)]Man(b1-4)GlcNAc(b1-4)GlcNAc
# In short: as §1
# [39] = target: Neu5Ac(a2-3)Gal(b1-4)GlcNAc(b1-6)[Neu5Ac(a2-3)Gal(b1-3)]GalNAc
# In short: as §1
# [40] = target: Neu5Ac(a2-3)Gal(b1-4)[Fuc(a1-3)]GlcNAc(b1-3)Gal
# In short: as §1
# [41] = target: Neu5Ac(a2-3)Gal(b1-4)[Fuc(a1-3)]GlcNAc(b1-3)Gal(b1-4)GlcNAc
# In short: as §1
# [42] = target: Neu5Ac(a2-3)GalNAc(b1-4)GlcNAc
# In short: as §1
# [43] = target: Neu5Ac(a2-3)[GalNAc(b1-4)]Gal(b1-4)Glc
# In short: as §1
# Neu5Ac(a2-6)Gal(b1-4)Glc = target: Neu5Ac(a2-6)Gal(b1-4)Glc
# In short: as §1
# [44] = target: Neu5Ac(a2-6)Gal(b1-4)GlcNAc(b1-2)Man(a1-3)Man(b1-4)GlcNAc(b1-4)GlcNAc
# In short: as §1
# [45] = target: Neu5Ac(a2-6)Gal(b1-4)GlcNAc(b1-2)Man(a1-3)[GlcNAc(b1-2)Man(a1-6)]Man(b1-4)GlcNAc(b1-4)GlcNAc
# In short: as §1
binder,measurement,setting,value
B1,glycan array binding signal (z-score),[1],1.59
same,glycan array binding signal (z-score),Fuc(a1-2)Gal(b1-4)Glc,1.59
same,glycan array binding signal (z-score),[2],-0.14
same,glycan array binding signal (z-score),[3],-0.205
same,glycan array binding signal (z-score),[4],-0.23
same,glycan array binding signal (z-score),[5],3.78
same,glycan array binding signal (z-score),[6],-0.024
same,glycan array binding signal (z-score),[7],-0.206
same,glycan array binding signal (z-score),[8],-0.162
same,glycan array binding signal (z-score),[9],-0.232
same,glycan array binding signal (z-score),[10],-0.153
same,glycan array binding signal (z-score),[11],-0.121
same,glycan array binding signal (z-score),[12],-0.189
same,glycan array binding signal (z-score),Gal3S(b1-3)GalNAc,-0.17
same,glycan array binding signal (z-score),Gal3S(b1-4)Glc6S,8.31
same,glycan array binding signal (z-score),Gal6S(b1-4)Glc,-0.082
same,glycan array binding signal (z-score),Glc(b1-6)Glc,-0.203
same,glycan array binding signal (z-score),[13],-0.027
same,glycan array binding signal (z-score),[14],-0.156
same,glycan array binding signal (z-score),[15],-0.139
same,glycan array binding signal (z-score),[16],6.07
same,glycan array binding signal (z-score),[17],3.11
same,glycan array binding signal (z-score),[18],-0.196
same,glycan array binding signal (z-score),Neu5Ac(a2-8)Neu5Ac,-0.148
same,glycan array binding signal (z-score),[19],-0.104
same,glycan array binding signal (z-score),[20],-0.149
same,glycan array binding signal (z-score),[21],-0.126
B2,glycan array binding signal (z-score),[1],1.26
same,glycan array binding signal (z-score),[22],3.21
same,glycan array binding signal (z-score),[23],0.117
same,glycan array binding signal (z-score),[24],-0.324
same,glycan array binding signal (z-score),[25],-0.637
same,glycan array binding signal (z-score),[6],0.81
same,glycan array binding signal (z-score),[8],-0.508
same,glycan array binding signal (z-score),[26],6.67
same,glycan array binding signal (z-score),[27],0.282
same,glycan array binding signal (z-score),[28],-0.835
same,glycan array binding signal (z-score),[10],0.255
same,glycan array binding signal (z-score),[29],5.64
same,glycan array binding signal (z-score),[30],-0.249
same,glycan array binding signal (z-score),Gal3S4S(b1-4)GlcNAc,-0.032
same,glycan array binding signal (z-score),GalNAc(b1-4)GlcNAc,-0.284
same,glycan array binding signal (z-score),[31],1.66
same,glycan array binding signal (z-score),[32],6.59
same,glycan array binding signal (z-score),[33],1.04
same,glycan array binding signal (z-score),[34],10.4
same,glycan array binding signal (z-score),GlcNAc(b1-4)GlcNAc,-0.129
same,glycan array binding signal (z-score),[35],-0.323
same,glycan array binding signal (z-score),[36],-0.496
same,glycan array binding signal (z-score),[37],-0.552
same,glycan array binding signal (z-score),[38],-0.501
same,glycan array binding signal (z-score),[39],-0.664
same,glycan array binding signal (z-score),[40],-0.587
same,glycan array binding signal (z-score),[41],3.79
same,glycan array binding signal (z-score),[42],0.369
same,glycan array binding signal (z-score),[43],-0.339
same,glycan array binding signal (z-score),Neu5Ac(a2-6)Gal(b1-4)Glc,0.038
same,glycan array binding signal (z-score),[44],-0.201
same,glycan array binding signal (z-score),[45],-0.609
